Results taken from PMC4336329 (PLoS ONE, 2015).
Hit rate of the full screen: of about 310,000 compounds, about 14,000 (4.5%) showed an effect of 50% or more. The effect is printed as a negative number. For the sample, strong results were picked, then their nearest neighbours and some compounds at random.

What follows are compounds tested against human ether-à-go-go-related gene (hERG) potassium channel (human, UniProt Q12809) (assay: primary screen, population patch clamp on CHO cells stably expressing hERG; higher = less effect of the substance).
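Also: peak tail current of the secondary pulse compared with the same well before compound.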

human ether-à-go-go-related gene (hERG) potassium channel, sequence (Q12809 whole entry, looked up): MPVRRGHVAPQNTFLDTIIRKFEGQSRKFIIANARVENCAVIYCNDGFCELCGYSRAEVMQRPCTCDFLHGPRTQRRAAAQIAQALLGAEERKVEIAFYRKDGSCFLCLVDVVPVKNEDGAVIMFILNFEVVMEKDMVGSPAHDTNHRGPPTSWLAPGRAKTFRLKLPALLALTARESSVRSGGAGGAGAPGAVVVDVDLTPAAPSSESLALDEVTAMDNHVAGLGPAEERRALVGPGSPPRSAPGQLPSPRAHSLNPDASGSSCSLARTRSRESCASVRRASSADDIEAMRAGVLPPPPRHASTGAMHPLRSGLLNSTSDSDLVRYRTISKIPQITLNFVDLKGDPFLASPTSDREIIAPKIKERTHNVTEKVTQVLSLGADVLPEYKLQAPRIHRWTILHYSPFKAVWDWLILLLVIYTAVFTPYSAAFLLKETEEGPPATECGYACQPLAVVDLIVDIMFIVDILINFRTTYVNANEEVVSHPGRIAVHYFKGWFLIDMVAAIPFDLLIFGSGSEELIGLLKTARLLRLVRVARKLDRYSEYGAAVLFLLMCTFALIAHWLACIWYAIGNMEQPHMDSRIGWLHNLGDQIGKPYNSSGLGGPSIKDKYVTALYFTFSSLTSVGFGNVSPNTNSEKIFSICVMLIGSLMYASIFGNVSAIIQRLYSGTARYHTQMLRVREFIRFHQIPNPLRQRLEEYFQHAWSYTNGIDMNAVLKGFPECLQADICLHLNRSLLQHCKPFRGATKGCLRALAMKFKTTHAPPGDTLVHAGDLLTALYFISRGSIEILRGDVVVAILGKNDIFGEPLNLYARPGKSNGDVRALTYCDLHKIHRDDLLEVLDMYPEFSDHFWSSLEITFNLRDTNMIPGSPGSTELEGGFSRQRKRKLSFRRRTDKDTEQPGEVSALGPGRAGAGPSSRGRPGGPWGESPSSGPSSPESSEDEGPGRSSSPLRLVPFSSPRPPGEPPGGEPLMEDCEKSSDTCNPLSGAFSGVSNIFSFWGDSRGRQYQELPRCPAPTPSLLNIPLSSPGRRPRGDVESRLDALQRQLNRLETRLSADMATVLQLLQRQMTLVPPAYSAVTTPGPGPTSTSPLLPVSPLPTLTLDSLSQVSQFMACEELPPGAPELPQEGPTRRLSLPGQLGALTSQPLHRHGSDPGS

Going from Cc1nn(Cc2ccc(Cl)cc2Cl)c(C)c1NC(=O)C1C2CCC(O2)C1C(=O)O (stereo not drawn) to CC(Oc1ccc(Cl)cc1Cl)C(=O)NCCC1=CCCCC1 (stereo not drawn), the “hERG current change (%, negative = inhibition) at 10uM” value rises from -9.88% to 4.46%.

Compared with Cc1ccc(CN(C)C(=O)c2ccc3c(c2)NC(=O)CS3)o1, COc1ccc(Cc2nc3ccc(C(=O)N(C)CCCN4CCOCC4)cc3o2)cc1 is higher in “hERG current change (%, negative = inhibition) at 10uM” value: -17.2% for the first, 10% for the second.

First: Cc1cc(S(=O)(=O)NCc2cccnc2)ccc1F
Second: Cc1ccc(S(=O)(=O)NCCNC(=O)c2ccc(C)nc2)cc1
The “hERG current change (%, negative = inhibition) at 10uM” value of the first is higher: -3.24% for the first, -72% for the second.

Going from COc1ccc(S(=O)(=O)CCC(=O)N(C)c2ccc(OC)cc2OC)cc1 to COc1ccc(N(CC(=O)NCC2CCCO2)S(=O)(=O)c2ccc(C)cc2)cc1OC (stereo not drawn), the “hERG current change (%, negative = inhibition) at 10uM” value rises from -12.8% to -3.96%.

Going from CN1CC(=O)NC1=NC(=O)C12CC3CC(CC(C3)C1)C2 to CCOC(=O)CSc1nc(N)cc(=O)[nH]1, the “hERG current change (%, negative = inhibition) at 10uM” value rises from -8.73% to 7.78%.

Going from Cl.Clc1cccc(Cl)c1CNC1CCCC1 to O=C(NCC1CCCN(C(=O)c2cc(Cl)ccc2F)C1)c1ccc(F)cc1 (stereo not drawn), the “hERG current change (%, negative = inhibition) at 10uM” value falls from 13.5% to -6.65%.

First: Cc1ccc(N(C(=O)Cn2nnc3ccccc32)C(C(=O)NCc2ccccc2)c2ccccn2)cc1 (stereo not drawn)
Second: CC(=O)c1ccc(N(C(=O)Cn2nnc3ccccc32)C(C(=O)NCc2ccccc2)c2ccccn2)cc1 (stereo not drawn)
The “hERG current change (%, negative = inhibition) at 10uM” value of the first is higher: -45.5% for the first, -73.2% for the second.

First: CC(=O)c1cccc(N(C(=O)Cn2nnc3ccccc32)C(C(=O)NCc2ccccc2)c2ccccn2)c1 (stereo not drawn)
Second: Cn1c(=O)c(C(=O)COC(=O)c2cc(-c3ccco3)nc3ccccc23)c(N)n(Cc2ccccc2)c1=O
The “hERG current change (%, negative = inhibition) at 10uM” value of the first is lower: -39% for the first, -12.2% for the second.

Going from Cc1cc(Nc2ccc3c(c2)OCCO3)n2nc(C)nc2n1 to Cc1cc(C)c(C#N)c(Nc2ccc3c(c2)OCCO3)n1, the “hERG current change (%, negative = inhibition) at 10uM” value rises from -9.32% to 5.17%.

First: Cc1cc(Nc2ccc3c(c2)OCCO3)c2ccccc2n1.Cl
Second: Cc1cc(Nc2ccc3c(c2)OCCO3)c2cc(Cl)ccc2n1.Cl
The “hERG current change (%, negative = inhibition) at 10uM” value of the first is lower: -56.1% for the first, -52.6% for the second.

Going from Cc1cc(C(=O)Nc2ccc3c(c2)OCCO3)c2ccccc2n1 to Cc1ccc2nc(C)cc(Nc3ccc4c(c3)OCCO4)c2c1.Cl, the “hERG current change (%, negative = inhibition) at 10uM” value falls from 18.4% to -58.2%.

Compared with CCOc1cccc(C(=O)Nc2ccc3c(c2)OCCO3)c1, CCOc1ccc(C(=O)Nc2ccc3c(c2)OCCO3)cc1 is lower in “hERG current change (%, negative = inhibition) at 10uM” value: 3.35% for the first, -1.74% for the second.

Going from Cc1cc(Nc2ccc3c(c2)OCCO3)c2cccc(C)c2n1.Cl to CCOc1ccc2nc(C)cc(Nc3ccc4c(c3)OCCO4)c2c1.Cl, the “hERG current change (%, negative = inhibition) at 10uM” value falls from -40.7% to -72.4%.

Going from Cc1cc(C)c(C(N)=O)c(Nc2ccc3c(c2)OCCO3)n1 to Cc1cc(C)n2c(Nc3ccc4c(c3)OCCO4)c(-c3ccccc3)nc2n1, the “hERG current change (%, negative = inhibition) at 10uM” value falls from 0.162% to -16.7%.

First: O=C(COc1ccc(F)cc1Cl)Nc1ccc(N2CCOCC2)cc1N1CCOCC1
Second: Cc1cc(C(=O)Nc2ccccc2N2CCOCC2)c(C)o1
The “hERG current change (%, negative = inhibition) at 10uM” value of the first is higher: -10.2% for the first, -18.1% for the second.

Going from Cc1ccc(C2(C)NC(=O)N(CC(=O)N(Cc3ccccc3)C(C)(C)C)C2=O)cc1 (stereo not drawn) to CN(Cc1ccccc1)C(=O)c1[nH]cnc1C(=O)NCc1ccc(CNC(=O)OC(C)(C)C)cc1, the “hERG current change (%, negative = inhibition) at 10uM” value falls from -1.1% to -6.68%.

First: Cc1nccn1CC(=O)N/N=C/c1cc(Br)cs1
Second: CC(=O)Nc1ccc2c(c1)nc(CCN1CCC(C)CC1)n2C
The “hERG current change (%, negative = inhibition) at 10uM” value of the first is lower: 6.58% for the first, 8.83% for the second.

First: Cc1ccc(C)c(Cn2cnc3c(nnn3-c3ccc(F)cc3)c2=O)c1
Second: Cc1ccc(-n2cccn2)c(CN2CCCC(CNC(=O)c3ccc(F)cc3)C2)c1 (stereo not drawn)
The “hERG current change (%, negative = inhibition) at 10uM” value of the first is higher: -2.53% for the first, -75.5% for the second.

Going from O=[N+]([O-])c1ccc(/C=C/c2ccc3ccccc3n2)cc1 to COc1ccccc1NC(=O)COc1ccc(/C=N/NS(=O)(=O)c2ccc(C)cc2)cc1, the “hERG current change (%, negative = inhibition) at 10uM” value rises from 5.95% to 20.1%.

Going from Cc1cc(C)c(CN2CCN(C(=O)Cn3ccc(NC(=O)OCc4ccccc4)nc3=O)CC2)c(C)c1 to CC(=O)N1CCN(Cc2nc3cc(NC(=O)COc4cccc(C)c4)ccc3n2C)CC1.Cl, the “hERG current change (%, negative = inhibition) at 10uM” value falls from -5.55% to -15.3%.

First: Cc1ccccc1CC(=O)N1CCCC(CNC(=O)c2ccc(F)cc2)C1 (stereo not drawn)
Second: COC(=O)c1ccccc1C(=O)N1CCCC(CNC(=O)c2ccc(F)cc2)C1 (stereo not drawn)
The “hERG current change (%, negative = inhibition) at 10uM” value of the first is lower: -2% for the first, 11.2% for the second.

First: CCn1ncc(CN2CCCC(CNC(=O)c3ccc(F)cc3)C2)c1C (stereo not drawn)
Second: Cc1cc(C)c(CN2CCCC(CNC(=O)c3ccc(F)cc3)C2)c(-n2cccn2)c1 (stereo not drawn)
The “hERG current change (%, negative = inhibition) at 10uM” value of the first is higher: -1.04% for the first, -75.6% for the second.

Compared with CCc1noc(C)c1C(=O)OCC(=O)N(CC)c1c(N)n(Cc2ccccc2)c(=O)[nH]c1=O, Cc1ccc(C(=O)NCCNS(=O)(=O)c2ccccc2)cn1 is higher in “hERG current change (%, negative = inhibition) at 10uM” value: 10.9% for the first, 12.7% for the second.

First: Cc1ccc(C2CC(=O)NC(SCCC(C)C)=C2C#N)cc1 (stereo not drawn)
Second: Cc1ccc(C(=O)NCCNC(=O)c2ccc(C)nc2)cc1
The “hERG current change (%, negative = inhibition) at 10uM” value of the first is lower: -10.6% for the first, 5.21% for the second.

First: COc1ccc(OCC(=O)Nc2ccc3c(c2)nc(CCN2CCC(C)CC2)n3C)cc1
Second: Cc1ccc(OCC(=O)Nc2ccc3c(c2)nc(CCN2CCC(C)CC2)n3C)cc1
The “hERG current change (%, negative = inhibition) at 10uM” value of the first is lower: -75.4% for the first, -70.6% for the second.

Compared with CC1CCN(CCc2nc3cc(NC(=O)COc4ccccc4)ccc3n2C)CC1, Cc1cccc(OCC(=O)Nc2ccc3c(c2)nc(CCN2CCC(C)CC2)n3C)c1 is lower in “hERG current change (%, negative = inhibition) at 10uM” value: -68.4% for the first, -68.7% for the second.

Going from CC1CCN(CCc2nc3cc(NC(=O)Nc4ccccc4)ccc3n2C)CC1 to CCC(=O)Nc1ccc2c(c1)nc(CCN1CCC(C)CC1)n2C, the “hERG current change (%, negative = inhibition) at 10uM” value rises from -44.4% to 1.48%.
